Results published in PubChem BioAssay AID624202 (National Center for Advancing Translational Sciences (NCATS), 2012).
Among all 380,000 compounds or so, about 4,000 (1.1%) were called active. Inconclusive results (about 3%) are left out. The call rests on the fitted dose curve; in most records, active means well fitted activation curve with a large enough effect; inconclusive means small, poorly fitted or top-dose-only effect; inactive means no such curve, though single readings can be large or run the other way. Shown is part of a subset that was picked to be rich in actives. A call without a number means that no potency is given here.

Test: qHTS Assay to Identify Small Molecule Activators of BRCA1 Expression; further: nearly all actives have a fitted effect of over 80% in size
Conditions: MCF7-BRCA1-FFLuc reporter, luminescence, 48 h; series mostly up to 46.1 µM
Method in brief: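 48 h compound treatment of MCF7-BRCA1-FFLuc cells (phenol-red free MEM, 37 °C), then 15 min with luciferase substrate and luminescence imaging.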
Potency means the concentration at half of the fitted maximal effect.

Row | SMILES | Potency
1 | COc1cccc(CNCc2c(C(=O)O)n(Cc3ccc(C)cc3)c3cc(C)ccc23)c1OC | inactive
2 | CCS(=O)(=O)N1CCc2cc(C(=O)N3CCN(c4ccccc4OC)CC3)ccc21 | inactive
3 | Nc1c(C(=O)Nc2ccc3c(c2)OCCO3)nnn1Cc1ccccc1 | 4.47 µM (active)
4 | Cc1nn2cc(-c3ccc(Cl)cc3)cnc2c1Br | 8.91 µM (active)
5 | COc1cc(OC)c(C(=S)N2CCCC2)cc1OC | inactive
6 | N#Cc1cccc(CSc2ncnc(N)n2)c1 | inactive
7 | O=[N+]([O-])c1ccc(NC(=S)N2CCN(c3ccccn3)CC2)cc1 | inactive
8 | CCCC(=O)N1CCN(c2nc3c(OC)ccc(C)c3s2)CC1 | inactive
9 | O=C(CC1Oc2ccccc2NC1=O)NCc1ccc(F)cc1 (configuration not stated) | inactive
10 | CCCOC1CCCN(C(=O)c2cc(COc3cncc(Cl)c3)on2)C1 (configuration not stated) | 5.62 µM (active)
11 | Cc1cc(C(F)(F)F)nc(SCC(=O)Nc2nccs2)n1 | inactive
12 | COc1ccc(-c2noc(-c3cccc(OC)c3OC)n2)cc1OC | 3.98 µM (active)
13 | c1ccc(CCN2CN=C(Nc3nc4ccccc4o3)NC2)cc1 | 7.94 µM (active)
14 | COc1ccc(CN2C(=O)C(C)S/C2=N/N=C/c2ccco2)cc1 (configuration not stated) | 11.2 µM (active)
15 | CCOC(=O)c1c(C)[nH]c(C)c1S(=O)(=O)N1CCC(C(=O)Nc2ccc(C)c(Cl)c2)CC1 | inactive
16 | COc1ccc(S(=O)(=O)N(C)C)cc1NC(=O)COC(=O)c1n[nH]c2ccccc12 | inactive
17 | CN(C)c1ccc(C=Nc2ccc(/C=C/c3ccnc4ccccc34)cc2)cc1 | inactive
18 | Cc1sc2ncnc(N3CCC(C(=O)Nc4nc5ccc(Cl)cc5s4)CC3)c2c1C | inactive
19 | O=C(COc1ccc(Cl)cc1)NCCSc1ccccc1 | inactive
20 | O=C(COc1ccc(Cl)cc1)NCCC1=CCCCC1 | inactive
21 | O=C(COC(=O)C1CC2C=CC1C2)Nc1ccccc1 (configuration not stated) | inactive
22 | Cc1cccc(N2CCN(C(=O)c3cc4c(=O)oc5ccccc5c4s3)CC2C)c1 (configuration not stated) | inactive
23 | COc1cc(OC)c(C(=O)NNC(=O)c2ccccc2-n2cccc2)cc1OC | inactive

Row | SMILES | Potency
24 | S=C(c1ccc(-c2ccccc2)o1)N1CCCCC1 | 3.98 µM (active)
25 | COc1ccccc1CNc1ccc(-c2nc(-c3ccccc3C)no2)cc1[N+](=O)[O-] | inactive
26 | COc1ccccc1CNC(=O)CCn1c(=O)c2ccccc2n(CC(=O)Nc2cccc(Cl)c2)c1=O | inactive
27 | Cc1ccc(NC(=O)CSCC(=O)NC2CCCCC2)cc1 | inactive
28 | CCN(CC)C(=O)c1sc2nc(-c3ccccc3)ccc2c1N | 2.24 µM (active)
29 | CN(C(=N)N)c1ccc(/C=C2\C=Cc3ccccc32)cc1 | inactive
30 | Cc1cccc(-c2noc(CCC(=O)NC3CCCC3)n2)c1 | inactive
31 | O=C(NC1CCN(Cc2ccccc2)CC1)c1ccc(Cn2c(=O)c3ccccc3n(Cc3cccc(F)c3)c2=O)cc1 | inactive
32 | CC(Nc1ccc(-c2nc(-c3ccco3)no2)cc1[N+](=O)[O-])c1ccccc1 (configuration not stated) | inactive
33 | COc1cc(C)ccc1OCCSc1nc2ccc(NC(=O)c3ccc(C)cc3)cc2s1 | inactive
34 | CN(C(=O)CSc1nc2ccccc2n1Cc1ccccc1C#N)c1ccccc1 | inactive
35 | C=CCNC(=O)c1ccccc1SCc1c(C)noc1C | inactive
36 | Cc1ccccc1NC(=O)Cn1c(=O)n(CCc2ccccc2)c(=O)c2ccccc21 | inactive
37 | CC(Sc1nncn1C)C(=O)NCCC1=CCCCC1 (configuration not stated) | inactive
38 | COc1ccc2c(c1OC)C(=O)N(c1ccc(O)cc1)C2 | 4.47 µM (active)
39 | CC(C)(C)C(=O)Nc1cccc(-c2ccc[nH]2)n1 | inactive
40 | CCCN(CCC)C(=O)Cn1c(=O)n(-c2ccc(Cl)cc2)c(=O)c2c3c(sc21)CCCCC3 | inactive
41 | CC(=O)c1ccc(Nc2nc(C(N)c3ccccc3)cs2)cc1 (configuration not stated) | inactive
42 | CC(=O)c1cccc(NC(=O)c2nc(-c3ccccc3)n(-c3cccc(C)c3)n2)c1 | inactive
43 | CCc1ccccc1NC(=O)Cc1ccc(NC(=O)N2CCCCc3ccccc32)cc1 | inactive
44 | CCOC(=O)c1ccc(N2C(=O)c3n[nH]c(-c4ccco4)c3C2c2ccc(O)cc2)cc1 (configuration not stated) | inactive
45 | CCC(C)(C)NC(=O)C(c1ccccn1)N(C(=O)c1csnn1)c1ccccc1 (configuration not stated) | inactive
46 | COc1ccc(CCNC(=O)C(=O)Nc2ccc3nc4n(c(=O)c3c2)CCCCC4)cc1OC | inactive

Row | SMILES | Potency
47 | CCc1ccc2nc(Nc3ncc(C(C)=O)c(C)n3)nc(C)c2c1 | inactive
48 | CN(C(=O)CSc1nnc(-c2c[nH]c3ccccc23)o1)C1CCS(=O)(=O)C1 (configuration not stated) | inactive
49 | CC(C)=C1SC(N2CCN(c3ccc(C)c(Cl)c3)CC2)=NC1=O | inactive
50 | C/C(Cc1ccccc1)=N\NC(=O)CNC(=O)c1ccc2c(c1)OCCO2 | inactive
51 | O=C(Nc1ccc([N+](=O)[O-])cc1)OCCc1ccccn1 | 2.82 µM (active)
52 | CC(OC(=O)CNC(=O)c1ccc(Cl)c([N+](=O)[O-])c1)C(=O)NCc1ccco1 (configuration not stated) | inactive
53 | Cc1cc(C)cc(NC(=O)CCS(=O)(=O)c2cc3c4c(c2)CCN4C(=O)CC3)c1 | inactive
54 | Cc1ccc(-n2c(SCC(=O)N3CCC(C(=O)O)CC3)nc3ccccc3c2=O)cc1C | 4.47 µM (active)
55 | COc1cccc(Nc2ncccc2C(=O)O)c1 | 11.2 µM (active)
56 | COc1ccc(N(CC(=O)NCCc2ccc(Cl)cc2)S(=O)(=O)c2c(C)nn(C)c2C)cc1 | inactive
57 | Cc1ccc(S(=O)(=O)N2CCCCC2)cc1NC(=O)c1cccnc1 | inactive
58 | CC1=C(C(=O)OCc2ccc(C)cc2)C(c2ccccc2Cl)CC(=O)N1 (configuration not stated) | inactive
59 | O=C(COC(=O)c1ccccn1)NNC(=O)c1ccc([N+](=O)[O-])cc1 | inactive
60 | Cc1nc2ccc(S(=O)(=O)NC(C(=O)NCc3ccccc3Cl)C(C)C)cc2s1 (configuration not stated) | inactive
61 | Cc1ccc(NC(=O)N2CCC(O)(c3cccnc3)CC2)cc1 | inactive
62 | Cc1cc(C(=O)COc2ccccc2Cl)c(C)n1C1CC1 | 12.6 µM (active)
63 | CC1=C(C(=O)OCc2ccc(C)cc2)C(c2c(Cl)cccc2Cl)CC(=O)N1 (configuration not stated) | inactive
64 | COc1ccc(C(=O)CSc2nnnn2C)c(OC)c1 | inactive
65 | CCCCN(C)S(=O)(=O)c1ccc(C(=O)Nc2sc3c(c2C(N)=O)CC(C)(C)NC3(C)C)cc1 | inactive
66 | COc1ccc(CCN2C(=O)CC(N3CCC(C(N)=O)CC3)C2=O)cc1OC (configuration not stated) | inactive
67 | CN(C)S(=O)(=O)c1cc(C(=O)Nc2ccn(C)n2)c(Cl)cc1Cl | inactive
